Compound activity as filed in PubChem.
Sampled rows, rich in hits. Any-hit rate of the full collection: about 4.1%.
hgDAF-12 ag = H. glycines DAF-12 receptor agonists, primary screen, cell-based, luminescence, HEK293, GAL4 fusion, UAS-luciferase. Nuclear hormone receptor DAF-12 (Heterodera glycines), GAL4 fusion. HEK293 GAL4-hgDAF12 UAS-luciferase reporter, agonist luminescence; normalized to butyrate control. activation, % at 6.8 µM. 370,000 compounds, 1.8% hits. AID 687014, 2013;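 active = activation above a cutoff set at the mean of all screened compounds plus 3 SD, cut at about 10% in these data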;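 also: 0% = DMSO wells and 100% = sodium butyrate wells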
DAX1 inh-1 = DAX1 (NR0B1) inhibitors, primary screen, cell-based, HEK293, Gal4-DAX1, luciferase luminescence; Nuclear receptor subfamily 0 group B member 1 (Homo sapiens), P51843; HEK293 Gal4-DAX1 luciferase reporter; inhibition, % at 6.75 µM; 340,000 compounds, 0.99% hits;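 active = inhibition above the mean over all tested compounds plus 3 SD, cut at about 4.2% in these data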;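 also: 0% = DAX1-transfected cells with DMSO and 100% = empty-vector control cells with DMSO; inhibition shows as a rise in luminescence from relieved DAX1 repression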
Target sequence (P51843 207-470 limits assumed): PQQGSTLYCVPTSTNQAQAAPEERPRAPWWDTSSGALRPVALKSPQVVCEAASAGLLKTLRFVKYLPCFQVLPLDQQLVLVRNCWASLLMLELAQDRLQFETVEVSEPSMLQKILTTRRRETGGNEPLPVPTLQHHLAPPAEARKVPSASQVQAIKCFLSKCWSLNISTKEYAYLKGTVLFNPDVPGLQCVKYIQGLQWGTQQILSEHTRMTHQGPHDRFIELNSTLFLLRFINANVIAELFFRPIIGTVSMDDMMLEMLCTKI
DAX1 inh-2 = DAX1 (NR0B1) inhibitors on StAR promoter, primary screen, cell-based, luminescence, SF-1 (NR5A1), full-length DAX-1. HEK293T StAR-luciferase reporter, SF-1/DAX-1 repression relief. inhibition, % at 6.8 µM. 370,000 compounds, 1.1% hits;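 active = inhibition above the mean over all tested compounds plus 3 SD, cut at about 3.6% in these data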;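 also: 0% = DAX-1 cells with DMSO and 100% = cells lacking DAX-1 with DMSO; higher inhibition means more luminescence from relief of DAX-1 repression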
hcDAF-12 act = H. contortus DAF-12 nuclear receptor activators, primary screen, cell-based, luminescence, HEK293, lit1-tk-luc reporter; HEK293 hcDAF-12 lit1-tk-luc reporter; 0% DMSO, 100% Δ7-dafachronic acid; activation, % at 6.8 µM; 370,000 compounds, 1.4% hits; AID 652067, 2013;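 active = activation above the mean of all tested compounds plus 3 SD, cut at about 5.5% in these data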;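 also: 100% = response to 3 µM Δ7-dafachronic acid high control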
ssDAF-12 act = S. stercoralis DAF-12 nuclear receptor activators, primary screen, cell-based, luminescence, HEK293, GRIP1 co-expression, lit1-tk-luc; 370,000 compounds, 1% hits; AID 652126, 2013; HEK293 ssDAF-12/GRIP1 lit1-tk-luc reporter; % of 3 µM dafachronic acid response; activation, % at 6.8 µM;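 active = activation above the mean over all tested compounds plus 3 SD, cut at about 0.9% in these data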;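 also: 0% = DMSO-only wells and 100% = 3 µM delta7-dafachronic acid wells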
Numbers without * were called inactive; x = not tested or not shown.

SMILES	hgDAF-12 ag	DAX1 inh-1	DAX1 inh-2	hcDAF-12 act	ssDAF-12 act
COC(=O)c1cc(-c2ccc(Oc3ccccc3)cc2)c(=O)n2c1CCC2	-2.9	x	-1.5	-2.5	-1.9
O=C(NCCc1c[nH]c2ccccc12)OCc1cn(-c2ccccc2Cl)nn1	-3.5	x	-0.8	-2.3	-0.5
CCOC(=O)C1CSCCS(=O)(=O)N1Cc1ccccc1F (stereo unspecified)	-1.6	x	0.3	0.3	-0.8
CC(=O)N(C)c1ccc(N=NC2C(=O)N(C(N)=S)N=C2C)cc1 (stereo unspecified)	11.5*	5.3*	2.9	3.7	0.5
CCOC(=O)C1CCCN1C(=O)C1(NC(C)=O)CCCC1 (stereo unspecified)	12.4*	2.1	0.2	-0.8	-0.7
Cc1cccc2cn[nH]c12	4.2	-0.1	0.4	1.7	-0.9
O=C1[C@@H](CCc2ccccc2)[C@@H]2c3cc4ccccc4cc3C=NN2[C@@H]2c3cc4ccccc4cc3C=NN12	-1.6	x	-1.2	3.7	-1.0
Cc1sc2nc(CSC(C)C(=O)Nc3ccccn3)[nH]c(=O)c2c1C (stereo unspecified)	3.6	0.5	4.0*	1.9	-1.1
CC(=O)Nc1cccc(NC(=S)Nc2cccc(Cl)c2Cl)c1	-2.8	0.6	-0.1	-0.6	-1.6
CC1(C)CC(=O)C=C(c2ccc(COC(=O)c3ccccc3)cc2)C1=O	10.6*	2.1	3.9*	2.6	-0.5
Nc1[nH]c(C(=O)c2ccccc2)c(-c2ccc3c(c2)OCO3)c1C(=O)NCCc1c[nH]c2ccccc12	-2.5	x	-0.2	-0.8	-1.1
Cc1cc(C)cc(NC(=O)c2sc3nc4n(c(=O)c3c2C)CCC4)c1	0.5	0.8	-0.6	-1.3	-0.9
CCC[C@H]1[C@@H](NC(=O)c2cccc(Cl)c2)CC[C@@]23CCCN2C(=O)CCC[C@@H]13	-2.0	x	x	-0.6	-0.7
Cc1cc(OCc2cc(C(=O)N(C)C(C)c3ccccn3)no2)cc(C)c1Cl (stereo unspecified)	12.1*	0.7	1.2	2.8	0.0
Cc1ccc2nc(-c3ccc(Cl)cc3)c(Cc3ccsc3)n2c1	12.8*	x	3.1	2.0	0.8
C#CCOCCOCCOCCNc1nc(N2CCN(C(=O)Cn3cc(CCCN=C(N)N)nn3)CC2)nc(N2CCN(C(=O)[C@H](CCCCN)n3cc(CCCC)nn3)CC2)n1	12.0*	0.6	-0.1	0.0	-1.3
C=CCC1(CC=C)CCCN1C(=O)C1CCC(=O)N(CCc2ccc(OC)cc2)C1 (stereo unspecified)	12.9*	2.4	2.5	3.7	-0.6
O=C(CCC(=O)OCCOc1ccccc1)OCCOc1ccccc1	-2.7	x	1.2	-0.7	-0.7
O=C(COc1ccccc1Cl)Nc1ccc2c(c1)OCCO2	10.2	3.0	1.9	1.0	-0.2
CCOc1ccc2nc(SCC(=O)c3cccs3)sc2c1	12.0*	2.8	2.3	3.6	0.9
CCNC(=O)CSc1nc(-c2ccc(F)cc2)cs1	1.8	-1.3	1.7	-1.5	-1.0
CCc1cc2c(=O)c(-c3cnn(-c4ccccc4)c3)c(C)oc2cc1OCC(=O)Nc1ccc(F)c(F)c1	1.2	0.2	0.4	0.7	1.9*
COc1cc(C(C)=O)ccc1OCC(O)CN(CCO)Cc1ccccc1 (stereo unspecified)	-1.0	7.2*	0.8	-0.2	-1.4
CCC(C)N(C(=O)CSc1nnc(-c2cc(OC)c(OC)c(OC)c2)o1)C(C)CC (stereo unspecified)	-6.1	x	-2.5	-3.4	-1.8
O=c1[nH]c2ccccc2nc1/C=C/c1ccccc1	12.1*	1.1	2.6	6.4*	0.8
SMILES	hgDAF-12 ag	DAX1 inh-1	DAX1 inh-2	hcDAF-12 act	ssDAF-12 act
CC1Oc2ccccc2N(CC(=O)NCc2ccc3c(c2)OCO3)C1=O (stereo unspecified)	11.3*	0.8	0.9	2.4	-0.4
CCN(c1ccc(NC(=O)COC(=O)c2ccc3ccccc3n2)cc1)C(C)C	4.7	-0.6	0.5	4.6	0.9*
O=C(Nc1ccc(S(=O)(=O)N2CCCC2)cc1)c1cc(=O)c2ccccc2o1	2.3	4.3*	0.7	0.3	-1.2
O=C(O/N=C1/CCCc2occc21)c1ccccc1	0.0	0.2	0.0	-1.0	-0.3
Fc1c(-c2ccc3ncnc(NCc4cccs4)c3c2)ccc2c1OCO2	-0.7	x	x	-1.0	-1.4
O=C(CN1CCN(S(=O)(=O)c2ccc(Cl)cc2)CC1)NC1CCCC1	0.3	-0.9	3.8*	-0.4	-1.0
Cc1nn2c(-c3ccncc3)nnc2c2ccccc12	0.9	-0.1	0.2	-2.8	-1.3
O=C1CSc2ccc(C(=O)N3CCCC(C(=O)N4CCCC4)C3)cc2N1 (stereo unspecified)	0.9	x	-0.3	-0.7	-0.7
CC(=O)c1ccc(NC(=O)Nc2ccc3c(c2)nc(C)n3C)cc1	8.9	0.4	4.0*	1.7	-0.6
O=C1N(c2ccccc2)CC2CC(c3ccccc3)N3CCCC123 (stereo unspecified)	-1.8	x	-1.6	-0.4	-0.7
COc1ccc(CNc2ccccc2)cc1Br	3.0	0.6	-1.0	-1.6	-0.4
Cc1cnc(NC(=O)CN2C(=O)C3CC=CCC3C2=O)s1 (stereo unspecified)	1.8	3.7	0.5	-1.4	-1.0
O=C(Cn1c(-c2cncs2)nc2ccccc21)NCc1cccs1	-2.6	x	-0.2	-0.1	-1.2
Cc1ccnc(NC(=O)CNC(=O)c2ccco2)c1	1.3	0.3	3.8*	0.0	-0.4
Cc1ccccc1OCc1nc2ccccc2n1C	11.0*	1.8	1.5	3.7	-0.4
CCOCCCNC(=O)C(Cc1ccccc1)NS(=O)(=O)c1cccc2nsnc12 (stereo unspecified)	-0.1	4.5*	0.2	-0.5	-1.4
Cc1ccc(S(=O)(=O)Oc2cccc(N3C(=O)C4CC=CCC4C3=O)c2)cc1 (stereo unspecified)	0.3	8.0*	-0.1	-0.5	-1.8
COc1cc(NC(=O)C/C(C)=N/NC(=O)c2ccccn2)c(OC)cc1Cl	13.1*	0.7	1.5	4.0	0.3
CCCC[C@H](C(=O)N(C)c1cccc(OC)c1)[C@@H](O)c1ccc2ccccc2c1	-0.9	x	-1.2	-3.1	-1.4
Cc1cc(Br)ccc1OCCCN1CCC(C(O)(c2ccccc2)c2ccccc2)CC1	1.6	x	0.6	0.0	-0.7
O=S(=O)(NCCCc1ccccc1)c1ccc(Cl)cc1	-3.4	-0.8	-0.2	0.9	-0.7
O=C(CCSCc1ccccc1)Nc1ccc2c(c1)OCCO2	7.0	0.9	1.5	0.5	-1.0
Cc1ccc(-c2c[n+](CC(=O)Nc3ccccc3C)c3n2CCC3)cc1	-0.8	4.3*	-0.1	0.8	-1.6
